Screens as filed in PubChem.
ABCB6 inh MLPCN: human ABCB6 transporter inhibition; AID 602162; K562-ABCB6 porphyrin accumulation, flow cytometry, 1 h; stronger effect = lower value; fluorescence ratio to DMSO, % at 10 µM; actives 0.19% (n = 360,000);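 active = fluorescence ratio to DMSO below 75%, the collection mean minus 3 SD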;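 note: signal is porphyrin accumulated inside mitochondria; 100% equals median channel fluorescence of DMSO control wells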
Target sequence (Q9NP58 whole entry, looked up): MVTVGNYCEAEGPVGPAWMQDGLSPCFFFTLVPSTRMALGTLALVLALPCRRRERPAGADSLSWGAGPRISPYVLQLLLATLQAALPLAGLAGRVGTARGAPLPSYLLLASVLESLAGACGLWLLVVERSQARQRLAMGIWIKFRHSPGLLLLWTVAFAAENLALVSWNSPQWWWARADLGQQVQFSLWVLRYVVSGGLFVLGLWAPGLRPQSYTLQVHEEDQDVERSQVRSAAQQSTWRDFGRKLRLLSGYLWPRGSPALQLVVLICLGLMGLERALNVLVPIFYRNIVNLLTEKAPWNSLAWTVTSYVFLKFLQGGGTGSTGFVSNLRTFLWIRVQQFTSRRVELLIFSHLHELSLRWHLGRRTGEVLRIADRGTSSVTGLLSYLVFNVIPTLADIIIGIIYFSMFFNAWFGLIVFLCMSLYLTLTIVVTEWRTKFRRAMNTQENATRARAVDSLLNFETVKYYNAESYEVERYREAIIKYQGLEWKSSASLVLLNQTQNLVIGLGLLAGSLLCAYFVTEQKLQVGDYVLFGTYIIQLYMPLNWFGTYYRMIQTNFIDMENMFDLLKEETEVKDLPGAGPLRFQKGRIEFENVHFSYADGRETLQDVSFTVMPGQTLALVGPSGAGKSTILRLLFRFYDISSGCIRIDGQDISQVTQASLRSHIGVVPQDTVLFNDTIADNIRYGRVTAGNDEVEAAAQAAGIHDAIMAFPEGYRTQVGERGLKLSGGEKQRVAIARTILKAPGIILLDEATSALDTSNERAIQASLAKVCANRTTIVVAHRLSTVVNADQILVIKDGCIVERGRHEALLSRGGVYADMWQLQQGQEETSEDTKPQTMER
Exocytosis inh: lytic granule exocytosis inhibition. TALL-104 LAMP-1 surface exposure, flow cytometry; cells stimulated with thapsigargin and PMA. inhibition, % at 10 µM. actives 0.66% (n = 360,000);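 active = inhibition above about 55%, limit read from the data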
rCAG RNA binder: binds r(CAG) RNA repeats. AID 651821. inhibition, % at 3 µM. r(CAG) RNA repeat, TO-PRO-1 dye displacement fluorescence. actives 1.3% (n = 370,000);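 active = inhibition above the plate cutoff, the mean of all test compounds on that plate plus 3 SD, cut at about 35% in these data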;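 note: 0% = DMSO alone and 100% = 100 µM mitoxantrone as full dye displacement; higher means more dye released from RNA so lower well fluorescence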
PG9 binder: binds the HIV-1 gp120 antibody PG9. TR-FRET gp120-PG9 antibody binding. inhibition, % at 6.7 µM. actives 0.43% (n = 360,000). AID 624416; in the data active = inhibition above about 8.5%
Starred values were filed as active, the others as inactive; . = no result given. Shown are actives, neighbours in structure and some others; about 2.5% of the full set was active somewhere.

SMILES	ABCB6 inh MLPCN	Exocytosis inh	rCAG RNA binder	PG9 binder
Cc1sc(C(C2C(=O)CC(C)(C)CC2=O)C2C(=O)CC(C)(C)CC2=O)cc1[N+](=O)[O-]	105.0	73.0*	17.7	-1.5
CCC1=NN(C(=O)Cc2ccc(OC)c(OC)c2)C(O)(C(F)(F)F)C1 (configuration not stated)	107.0	-7.9	-4.6	-0.2
N#CC1=C(S)N(c2ccc(F)cc2)C2(CCCCC2)NC1=O	99.0	80.6*	0.5	-3.0
CCOc1cc(C(c2c(C)[nH][nH]c2=O)c2c(C)[nH][nH]c2=O)ccc1OC(=O)c1cccc([N+](=O)[O-])c1	91.0	-7.0	29.9	-2.6
COc1ccc(CCC(=O)OCC(=O)Nc2c(C)n(C)n(-c3ccccc3)c2=O)cc1	100.0	-2.4	1.1	1.4
O=C(NC1CCCCC1)C1CC(=O)N(CCc2ccc(F)cc2)C1 (configuration not stated)	100.0	-0.4	2.0	-0.7
CC1(C(=O)NS(=O)(=O)c2ccccc2C(F)(F)F)CCN1C(=O)CC1CCCCC1 (configuration not stated)	99.0	-12.0	24.3	1.6
COc1ccc(C2=C(C=O)Cc3ccccc3O2)cc1	101.0	-0.3	-2.2	-0.8
CC1=C(C(=O)OCc2ccccc2)C(c2ccc([N+](=O)[O-])cc2)NC(=O)N1CCCC(=O)O (configuration not stated)	99.0	61.9*	12.5	-1.0
Cc1ccc(-c2ccc(/C=C/C(=O)c3ccccc3)o2)cc1	105.0	67.5*	21.1	-1.6
Cc1cc(C)c2nc3sc(=Cc4ccc(-c5ccccc5C(=O)O)o4)c(=O)n3c2c1	213.0	35.4	28.4	-0.9
N#C/C(=C/c1ccc(N2CCOCC2)o1)c1ccc(Cl)cc1	226.0	81.6*	9.3	-1.9
CCN(C(=O)Cc1c(C(=O)O)n(CC)c2ccccc12)c1cccc(C(F)(F)F)c1	96.0	1.7	25.5	0.2
O=S(=O)(c1ccccc1)N1CCN(c2cccc(Cl)c2)CC1	100.0	-0.3	-4.4	-0.1
Cc1nn(-c2ccccc2)c(Cl)c1/C=N/Nc1nc2ccccc2n1C	101.0	89.5*	0.3	-5.8
COc1ccc(C(=O)COc2ccc(C(C)=O)cc2OC)cc1OC	100.0	1.0	0.1	3.3
Cc1ccc(C)c(C2NC(=O)c3ccccc3N2)c1 (configuration not stated)	94.0	5.9	0.9	0.8
O=C(/C=C/c1ccc(-c2ccccc2[N+](=O)[O-])o1)c1ccc(F)cc1	101.0	79.6*	26.4	-0.8
CCOc1cc(/C=C2\SC(=N)N(c3nonc3N)C2=O)ccc1OCCN1CCOCC1	103.0	-1.6	40.1*	-5.1
CCNC(=S)NNC(=O)c1cc(-c2cccc(OC)c2)nc2ccccc12	100.0	2.1	11.1	-1.5
CN(CCO)c1ccc(C=NNc2ccc([N+](=O)[O-])cc2S(=O)(=O)Nc2ccccc2C(=O)O)cc1	96.0	12.6	90.8*	-2.1
COc1ccccc1CNC(=O)c1c(N)n(CCCN2CCOCC2)c2nc3ccccc3nc12	108.0	71.5*	8.8	1.5
C=C(C)COc1ccc2oc(C)c(C(=O)OCCOC)c2c1	67.0*	-1.9	-7.8	-2.9
CC1=C(c2ccccc2)[N+](=O)C2(CCCC2)N1[O-]	95.0	-0.5	-1.9	-0.9
COc1ccc(C(=O)c2[nH]c(N)c(C(=O)c3c[nH]c4ccccc34)c2-c2ccc(OC)cc2)cc1	.	.	16.4	-0.3
SMILES	ABCB6 inh MLPCN	Exocytosis inh	rCAG RNA binder	PG9 binder
Cc1cc(NS(=O)(=O)c2ccc(NC(=O)Nc3cccc(Cl)c3)cc2)no1	93.0	1.6	68.5*	-0.9
CCOC(=O)N1CCN(C(=O)C[C@H]2C[C@@]3(C(=O)OC)C(=C[C@H](C(C)C)O[C@@H]3C3CC3)N(Cc3ccc(Cl)cc3Cl)C2=O)CC1	.	.	3.9	.
Cc1onc(-c2c(F)cccc2Cl)c1C(=O)Nc1nccs1	89.0	0.1	0.1	-0.4
CCOC(=O)c1c(C)[nH]c(C(=O)CSc2ccccc2)c1C	111.0	-3.9	1.7	3.4
Cc1ccc(C)c(-c2cc(C(=O)Nc3sc(C)c(C)c3C(N)=O)c3ccccc3n2)c1	98.0	-1.5	14.7	0.5
Nc1ncnc2c1ncn2[C@@H]1O[C@H](C(=O)N2CCN(c3ccc(Cl)cn3)CC2)[C@@H](O)[C@H]1O	94.0	-3.1	3.5	-1.6
O=C(/C=C/c1ccc(-c2ccccc2)o1)c1ccccc1	99.0	77.7*	21.8	-1.6
CCN1C/C(=C\c2cccc([N+](=O)[O-])c2)C(=O)/C(=C/c2cccc([N+](=O)[O-])c2)C1	89.0	82.8*	12.1	0.7
CC1=CC(C)(C)NC(=S)N1c1ccccc1C	90.0	4.1	0.2	1.5
NN(Cc1ccccc1)C(=S)Nc1ccc(Cl)c(Cl)c1	95.0	61.1*	3.0	1.2
Cc1cc([N+](=O)[O-])ccc1NC(=O)c1csc(C)c1C	95.0	3.1	1.9	-1.6
O=[N+]([O-])c1ccc(S(=O)(=O)CC(CN2CCCCC2)N2CCCCC2)cc1 (configuration not stated)	103.0	64.1*	3.8	0.2
CCc1nnc(NC(=O)CSc2sc3c(O)cc(=O)[nH]c3c2C#N)s1	100.0	1.6	56.7*	-1.1
Cc1c(C(=O)Nc2ccc(Oc3ccccc3)cc2)sc2nc3n(c(=O)c12)CCC3	84.0	0.6	9.0	0.6
CCC1CN(S(=O)(=O)c2cc(-c3cc(C)no3)ccc2OC)c2cc(C)ccc2O1 (configuration not stated)	96.0	69.7*	4.5	0.5
Cc1ccc(OCCOC(=O)c2c(-c3ccccc3)noc2C)cc1	95.0	73.1*	-2.2	1.7
CC1=CC(=O)C=CC1=Nc1ccc(N(C)C)cc1	97.0	83.8*	13.5	4.7
CCOC(=O)c1c(NC(C)=O)sc2c(O)c(Br)cc(Br)c12	105.0	7.3	44.1*	0.7
C[C@@H](NC(=O)C[C@H]1CC[C@H]2[C@@H](COc3ccc(NC(=O)Nc4ccccc4)cc3C(=O)N2C)O1)c1ccccc1	.	.	11.1	.
Cc1ccc(C)n1-c1sc2c(c1C(=O)O)CCCC2	100.0	1.9	35.5*	-1.8
COC(=O)[C@]12C[C@H](CC(=O)NCc3ccc(C)o3)C(=O)N(Cc3ccc4c(c3)OCO4)C1=C[C@H](COCc1ccccc1)O[C@@H]2C	.	.	6.0	1.6
O=C(Nc1cccnc1)c1cc(-c2ccc(Cl)c(Cl)c2)on1	101.0	3.5	1.7	-1.4
CCn1c(SCC(=O)N/N=C(/C)c2ccncc2)nc2ccccc21	101.0	60.5*	0.9	-1.8
C=CCn1c(SCC(=O)Nc2ccccc2C)nc2sc(C)c(C)c2c1=O	73.0*	-1.2	0.2	2.2
CC(C)(C)OC(=O)NCC12C=CC(O1)C1C(=O)N(Cc3ccccc3)C(=O)C12 (configuration not stated)	97.0	85.1*	-7.1	-1.3
SMILES	ABCB6 inh MLPCN	Exocytosis inh	rCAG RNA binder	PG9 binder
COc1ccc(CNC(=O)CC[C@H]2O[C@@H](n3cnc4c(NC(=O)c5ccccc5)ncnc43)[C@H](O)[C@@H]2O)cc1	96.0	0.9	3.2	-0.2
COc1ccc(/C=C/C=C2\NC(=S)NC2=O)cc1	103.0	57.9*	10.2	-6.9
COc1ccc(OCC(=O)Nc2ccc(S(=O)(=O)Nc3cc(C)on3)cc2)cc1	103.0	0.0	19.7	-0.6
O=C(Nc1ccc(Nc2ccccc2)cc1)c1ccc(Cl)c([N+](=O)[O-])c1	92.0	98.6*	17.3	2.4
CC(=O)c1c(C)[nH]c(C(=O)Nc2ccc(C)c(S(=O)(=O)N(C)C)c2)c1C	101.0	-6.1	5.7	-0.4
O=C(O)c1ccccc1NS(=O)(=O)c1ccc(N/N=C/c2cccc(O)c2O)c([N+](=O)[O-])c1	96.0	-0.8	91.6*	0.9
Nc1ccc2c(c1)OC1(CCCC1)O2	99.0	0.0	4.5	-0.9
